Inconclusive results are not listed. Activity calls are given as the source filed them. Unless noted, the call rests on the fitted dose curve; in most records, active means well fitted curve in the direction sought with a large enough effect in the repeat runs; inconclusive means weak or mixed curves; inactive means no such curve, though single readings can be large; an effect the other way counts as inactive or inconclusive.
Legend:
[1] = A CellTox Green Cytotoxicity Assay to monitor cytotoxicity in HepG2 cells - 0 hour (AID 1224882); further: nearly all actives have a fitted effect of over 35% in size
In short: (§1)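 HepG2 cells, 600/well, preincubated 5 h with CellTox Green dye, then exposed to Tox21 compounds in DMSO at 37 C for up to 40 h. Dead-cell DNA fluorescence read at the indicated time point.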

[2] = A CellTox Green Cytotoxicity Assay to monitor cytotoxicity in HepG2 cells - 32 hour (AID 1224883); further: nearly all actives have a fitted effect of over 50% in size; further: potency means the concentration at half of the fitted maximal effect
In short: as §1

[3] = A CellTox Green Cytotoxicity Assay to monitor cytotoxicity in HEK293 cells - 8 hour (AID 1224884); further: nearly all actives have a fitted effect of over 35% in size; further: potency means the concentration at half of the fitted maximal effect
In short: (§2)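 HEK293 cells, 600/well, were preincubated 5 hours and then exposed to compounds at 37 C for up to 40 hours. A cell-impermeant cyanine dye staining dead-cell DNA was read by fluorescence at 0, 8, 16, 24, 32 and 40 h time points.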

[4] = qHTS RealTime-Glo MT Cell Viability Assay in HepG2 cells - 16 hour (AID 1224885); further: nearly all actives have a fitted effect of over 50% in size
In short: (§3)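 Tox21 10K library screened in qHTS format on HepG2 cells carrying RealTime-Glo reagents. Compounds were added after a 5 h preincubation, and the luminescent signal from continuous culture was measured repeatedly during 40 h treatment.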

[5] = qHTS RealTime-Glo MT Cell Viability Assay in HEK293 cells - 24 hour (AID 1224886); further: top concentration of the series differs between compounds; nearly all actives have a fitted effect of over 50% in size
In short: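 Luminescence generated by NanoLuc from substrate produced by living HEK293 cells served as the viability signal. Each value reflects the reading at its stated time point during continuous 40 h compound exposure at 37 C.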

[6] = qHTS RealTime-Glo MT Cell Viability Assay in HEK293 cells - 8 hour (AID 1224887); further: top concentration of the series differs between compounds; nearly all actives have a fitted effect of over 50% in size
In short: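 600 cells/well were plated with the nonlytic NanoLuc/prosubstrate reagent, pre-incubated 5 h, then given 23 nL of compound in DMSO. Incubation at 37 C for 40 h, with luminescence from viable-cell-reduced substrate read repeatedly from 0 h.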

[7] = A CellTox Green Cytotoxicity Assay to monitor cytotoxicity in HEK293 cells - 16 hour (AID 1224888); further: nearly all actives have a fitted effect of over 35% in size; further: potency means the concentration at half of the fitted maximal effect
In short: as §2

[8] = qHTS RealTime-Glo MT Cell Viability Assay in HepG2 cells - 0 hour (AID 1224889); further: nearly all actives have a fitted effect of over 50% in size
In short: as §3

[9] = A CellTox Green Cytotoxicity Assay to monitor cytotoxicity in HepG2 cells - 8 hour (AID 1224890); further: nearly all actives have a fitted effect of over 45% in size; further: potency means the concentration at half of the fitted maximal effect
In short: as §1

[10] = qHTS assay to identify small molecule antagonists of the estrogen receptor alpha (ER-alpha) signaling pathway using the BG1 cell line in the presence of 0.1 nM 17-beta-estradiol - cell viability counter screen (AID 1259241); further: nearly all actives have a fitted effect of over 40% in size
In short: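 Following 5 days in phenol red-free medium with charcoal-stripped serum, VM7Luc4E2 cells received test compounds alongside 0.1 nM 17beta-estradiol (final) at 37C for 22 hr. Live cells were then quantified via protease-substrate fluorescence.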

[11] = qHTS assay to identify small molecule antagonists of the androgen receptor (AR) signaling pathway using the MDA cell line in the presence of 0.5 nM R1881 - cell viability counter screen (AID 1259242); further: nearly all actives have a fitted effect of over 45% in size
In short: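 MDA-kb2 cells (MMTV-luciferase, AR/GR responsive) were treated with compounds plus 0.5 nM R1881 (final) for 16 hr at 37C, 0% CO2. Viability was then read in the same wells as live-cell protease fluorescence (CellTiter-Fluor, 30 min).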

[12] = qHTS assay to identify small molecule phospholipidosis (PLD) inducers (AID 1259344; active means well fitted curve in the direction sought with a large enough effect; an effect the other way counts as inactive or inconclusive)
In short: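 Fluorescent phospholipid staining (LipidTOX Red) measured by automated microscopy in fixed HepG2 cells after 24 h treatment; nuclei counterstained with Hoechst 33342; amiodarone as reference inducer.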

[13] = qHTS assay to identify small molecule HDAC inhibitors (AID 1259364); further: nearly all actives have a fitted effect of over 45% in size; further: potency means the concentration at half of the fitted maximal effect; on activity change, negative = inhibition: top concentration of the series differs between compounds
In short: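 Wild-type HCT-116 cells, plated overnight at 37 C, exposed to compounds 2 hr at 37 C; luminogenic HDAC-Glo substrate then added 30 min at room temperature. Luminescence reports relative endogenous class I/II HDAC activity.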

[14] = qHTS assay to identify small molecule HDAC inhibitors - cell viability counter screen (AID 1259365)
In short: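 HCT-116 wild-type, overnight attachment; 2hr drug exposure, 37C; CellTiter-Glo luminescent ATP readout after 30min RT.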

[15] = qHTS assay to identify small molecule agonists of the sonic hedgehog signaling (Shh) pathway - cell viability counter screen (AID 1259366); further: nearly all actives have a fitted effect of over 50% in size; further: potency means the concentration at half of the fitted maximal effect
In short: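 Compounds in DMSO were pin-transferred onto 3T3 Gli1-Luc cells that had settled 4hr; plates then stood 24hr at 37C and 5% CO2. One hour before the end, CellTiter-Fluor was added and fluorescence recorded.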

[16] = qHTS assay to identify small molecule antagonists of the sonic hedgehog signaling (Shh) pathway - cell viability counter screen (AID 1259367); further: nearly all actives have a fitted effect of over 55% in size; further: potency means the concentration at half of the fitted maximal effect
In short: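 Using CellTiter-Fluor, viability of Gli1-Luc reporter 3T3 cells is read by fluorescence in the wells used for the Shh luciferase assay. Treatment lasts 23 hr with conditioned medium, then reagent 1 hr at 37C.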

[17] = qHTS assay to identify small molecule agonists of the sonic hedgehog signaling (Shh) pathway (AID 1259368; calls by dose curve;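 further: NIH/3T3-derived 3T3Gli1-Luc cells carrying a stable Gli1-driven firefly luciferase reporter; series mostly up to about 92 µM; nearly all actives have a fitted effect of over 15% in size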)
In short: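 NIH/3T3-derived 3T3Gli1-Luc cells with stably integrated Gli1-driven firefly luciferase, 2,000 cells/well, compounds added after 4 hr. Incubated 24 hr at 37C, 5% CO2; luminescence read after 30 min with luciferase reagent at room temperature.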

[18] = qHTS assay to identify small molecule antagonists of the sonic hedgehog signaling (Shh) pathway (AID 1259369; calls by dose curve; further: nearly all actives have a fitted effect of over 45% in size; further: potency means the concentration at half of the fitted maximal effect)
In short: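 NIH/3T3-derived Gli1-Luc reporter cells plated 4 h, dosed with compound, then stimulated with conditioned medium for 24 h at 37 C. Firefly luciferase luminescence read after 30 min with detection reagent at room temperature.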
On the % scale 0 is the no-effect control and ±100 the full control effect.

O=C(O)[C@@H]1CSCN1
inactive: Potency [1] | Potency [2] | Potency [3] | outcome [4] | Potency [5] | Potency [6] | Potency [7] | Potency [8] | Potency [9] | Potency [10] | outcome [11] | outcome [12] | Potency [13] | outcome [14] | Potency [15] | Potency [16] | Potency [17] | Potency [18]

O=[N+]([O-])c1nccn1CO[C@@H](CO)[C@H](O)CO
inactive: Potency [1] | Potency [2] | Potency [3] | outcome [4] | Potency [5] | Potency [6] | Potency [7] | Potency [8] | Potency [9] | Potency [10] | outcome [11] | outcome [12] | Potency [13] | outcome [14] | Potency [15] | Potency [16] | Potency [17] | Potency [18]

O=C(O)c1ccccc1Nc1cc(Cl)ccc1C(=O)O
inactive: cytotoxicity [1] -1.43% [at 15.8 µM] | cytotoxicity increase [2] 20.7% [at 15.8 µM] | cytotoxicity increase [3] -18.6% [at 15.8 µM] | activity change, negative = cytotoxic [4] 0.467% [at 15.8 µM] | activity change, negative = cytotoxicity [5] 7.65% [at 15.8 µM] | activity change, negative = cytotoxicity [6] -4.99% [at 15.8 µM] | activity change [7] -3.78% [at 15.8 µM, stronger effect = higher value] | activity change, negative = cytotoxicity [8] -2.93% [at 15.8 µM] | cytotoxicity increase [9] 7.19% [at 15.8 µM] | activity change, negative = cytotoxicity [10] -25.8% [at 19 µM] | viability change, negative = cytotoxic [11] -0.133% [at 19 µM] | PLD induction [12] -4.32% [at 7.66 µM] | activity change, negative = inhibition [13] -1.95% [at 19 µM] | activity change, negative = cytotoxicity [14] -5.17% [at 19 µM] | activity change [17] -0.0136% [at 18.9 µM, stronger effect = higher value]

CCN(O)CC
active: Potency [13] 26.7 µM | Potency [15] 30 µM | Potency [16] 21.2 µM | Potency [18] 11.9 µM
inactive: Potency [1] | Potency [2] | Potency [3] | outcome [4] | Potency [5] | Potency [6] | Potency [7] | Potency [8] | Potency [9] | Potency [10] | outcome [11] | outcome [14] | Potency [17]

C=CC1CO1 (stereo not given)
inactive: Potency [1] | Potency [2] | Potency [3] | outcome [4] | Potency [5] | Potency [6] | Potency [7] | Potency [8] | Potency [9] | Potency [10] | outcome [11] | Potency [13] | outcome [14] | Potency [15] | Potency [16] | Potency [17] | Potency [18]

CCCCCCCCCCCCOCCOS(=O)(=O)O
inactive: Potency [1] | outcome [4] | Potency [5] | Potency [6] | Potency [8] | Potency [10] | outcome [11] | Potency [13] | outcome [14] | Potency [15] | Potency [16] | Potency [17] | Potency [18]
active: Potency [2] 54.9 µM | Potency [3] 19.5 µM | Potency [7] 21.9 µM | Potency [9] 54.9 µM

O=c1[nH]cnc2c1ncn2[C@@H]1O[C@H](CO)[C@@H](O)[C@H]1O
inactive: Potency [1] | Potency [2] | Potency [3] | outcome [4] | Potency [5] | Potency [6] | Potency [7] | Potency [8] | Potency [9] | Potency [10] | outcome [11] | outcome [12] | Potency [13] | outcome [14] | Potency [15] | Potency [16] | Potency [17] | Potency [18]

Source: PubChem BioAssay (Tox21)
